Assay outcomes from PubChem.
ssDAF12 agonist: S. stercoralis DAF-12 nuclear receptor activators, primary screen, cell-based, luminescence, HEK293, GRIP1 co-expression, lit1-tk-luc | Nuclear hormone receptor DAF-12 (Strongyloides stercoralis) | 1% of 370,000 active | activation, % at 6.8 µM | HEK293 ssDAF-12/GRIP1 lit1-tk-luc reporter; % of 3 µM dafachronic acid response;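 active = activation above the mean over all tested compounds plus 3 SD, cut at about 0.9% in these data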;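 also: 0% = DMSO-only wells and 100% = 3 µM delta7-dafachronic acid wells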
DAX1 inh-1: DAX1 (NR0B1) inhibitors, primary screen, cell-based, HEK293, Gal4-DAX1, luciferase luminescence; HEK293 Gal4-DAX1 luciferase reporter; Nuclear receptor subfamily 0 group B member 1 (Homo sapiens), P51843; 0.99% of 340,000 active; inhibition, % at 6.75 µM; AID 504766, 2011;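 active = inhibition above the mean over all tested compounds plus 3 SD, cut at about 4.2% in these data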;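 also: 0% = DAX1-transfected cells with DMSO and 100% = empty-vector control cells with DMSO; inhibition shows as a rise in luminescence from relieved DAX1 repression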
Target sequence (P51843 207-470 limits assumed): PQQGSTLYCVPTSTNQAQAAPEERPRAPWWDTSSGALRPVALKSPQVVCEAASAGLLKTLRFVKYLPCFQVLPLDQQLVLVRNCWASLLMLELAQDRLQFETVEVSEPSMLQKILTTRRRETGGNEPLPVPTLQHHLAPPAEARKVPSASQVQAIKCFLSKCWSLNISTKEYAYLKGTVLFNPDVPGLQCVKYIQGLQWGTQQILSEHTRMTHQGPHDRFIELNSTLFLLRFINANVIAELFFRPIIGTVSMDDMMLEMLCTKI
hcDAF12 agonist: H. contortus DAF-12 nuclear receptor activators, primary screen, cell-based, luminescence, HEK293, lit1-tk-luc reporter. HEK293 hcDAF-12 lit1-tk-luc reporter; 0% DMSO, 100% Δ7-dafachronic acid. activation, % at 6.8 µM. 1.4% of 370,000 active. AID 652067, 2013;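 active = activation above the mean of all tested compounds plus 3 SD, cut at about 5.5% in these data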;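 also: 100% = response to 3 µM Δ7-dafachronic acid high control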
DAX1 inh-2: DAX1 (NR0B1) inhibitors on StAR promoter, primary screen, cell-based, luminescence, SF-1 (NR5A1), full-length DAX-1. 1.1% of 370,000 active. inhibition, % at 6.8 µM. HEK293T StAR-luciferase reporter, SF-1/DAX-1 repression relief. AID 652010, 2013;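 active = inhibition above the mean over all tested compounds plus 3 SD, cut at about 3.6% in these data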;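 also: 0% = DAX-1 cells with DMSO and 100% = cells lacking DAX-1 with DMSO; higher inhibition means more luminescence from relief of DAX-1 repression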
hgDAF12 agonist: H. glycines DAF-12 receptor agonists, primary screen, cell-based, luminescence, HEK293, GAL4 fusion, UAS-luciferase; Nuclear hormone receptor DAF-12 (Heterodera glycines), GAL4 fusion; HEK293 GAL4-hgDAF12 UAS-luciferase reporter, agonist luminescence; normalized to butyrate control; activation, % at 6.8 µM; 1.8% of 370,000 active; AID 687014, 2013;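 active = activation above a cutoff set at the mean of all screened compounds plus 3 SD, cut at about 10% in these data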;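 also: 0% = DMSO wells and 100% = sodium butyrate wells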
An asterisk follows results filed as active; . = no result shown. Shown are actives, neighbours in structure and some others; about 4.1% of the full set was active somewhere.

SMILES	ssDAF12 agonist	DAX1 inh-1	hcDAF12 agonist	DAX1 inh-2	hgDAF12 agonist
COc1ccc(CNC(=O)c2cc(C)nn2-c2ccccc2)cc1	-1.1	6.7*	-0.1	0.1	-2.1
Cc1ccc2[nH]c(C)cc(=S)c2c1	-1.5	-0.3	-2.8	-0.3	-0.6
C=C(C)c1sc(-c2ccccc2)nc1C	-1.2	.	0.4	-0.3	0.5
Cc1ccc2c(c1)/C(=C/c1ccco1)C(=O)N2	-1.5	5.1*	0.1	-0.7	0.3
O=C1C=C(c2cc3ccccc3o2)C[C@@H](c2ccc(F)cc2)C1	-1.4	0.4	-0.7	0.2	4.8
c1ccc(-c2csc(-c3ccncc3)n2)cc1	-1.0	0.5	0.5	-0.4	3.1
O=C(CCN1C(=O)/C(=C/c2ccccc2Cl)SC1=S)NCCCN1CCOCC1	-1.6	0.7	-2.1	2.8	0.4
Cc1ccc(O)c(C2=NNC(O)(C(F)(F)F)C2)c1 (stereo not drawn)	-1.6	-1.0	-1.6	-0.9	-0.5
N#Cc1ccccc1Sc1ccccc1N	.	1.2	.	.	.
COc1cc(C(=O)NN=C2c3ccccc3-c3ccccc32)cc(OC)c1OC	-0.2	.	-0.6	1.2	-3.6
COC(=O)c1sc(NC(=O)CSc2nnnn2C)nc1C	0.3	0.0	5.6*	0.5	9.7
CC(=O)CCc1oc2ccc(C)cc2c1Cc1ccccc1	1.6*	-0.1	6.5*	0.3	4.7
CCOC(=O)c1cccc(NC(=O)c2ccc(N(C)C)cc2)c1	-0.7	-3.0	1.2	1.7	10.8*
CCOC(=O)c1oc2cc(O)c(CC)cc2c(=O)c1-c1cscn1	-0.5	-0.2	0.2	-0.1	3.3
COC(=O)N/N=C1\CCCc2c(C)cc(C)cc21	-1.3	4.3*	-0.3	1.1	1.8
CCCCCCCCN1C(=O)[C@@H](CC(=O)N2CCCCC2)C[C@@]2(C(=O)OC)C1=C[C@H](COCc1ccccc1)O[C@@H]2C	-0.6	.	5.8*	-0.5	1.5
CC(c1nc2ccccc2[nH]1)n1c(-c2ccncc2)nc2ccccc21 (stereo not drawn)	-0.7	.	-0.9	-0.1	1.3
N/C(=N\OC(=O)c1ccc([N+](=O)[O-])cc1Cl)c1ccccn1	1.1*	-7.2	6.1*	0.4	9.2
COc1ccc(-c2[nH]ncc2CN(C)CCCN2CCOCC2)cc1F	-0.6	5.9*	-1.1	-0.2	-0.4
Cc1[nH]c2ccccc2c1/C=N/NC(=O)CNC(=O)c1cccs1	-1.4	0.2	0.1	0.2	0.5
CC(C)(CC(=O)O)CC(=O)Nc1ccc2c(c1)ncn2CCc1ccccc1	-0.6	4.5*	-1.2	-0.1	1.9
Cc1ccc(C(=O)Nc2nccc(C)n2)cc1	-0.9	4.8*	1.6	0.2	7.1
COc1cc(CN2C[C@@H](CO)O[C@@H](n3cnc4c(NCCN(C)C)ncnc43)C2)cc(OC)c1OC	-0.9	.	-1.1	0.7	0.1
COCC1CCCCN1C(=O)c1ccc(OC2CCN(CCc3ccccc3)CC2)cc1 (stereo not drawn)	-0.1	0.6	-2.1	0.1	-1.9
Cc1c(C(=O)Nc2nccs2)oc2c(Cl)cccc12	1.3*	2.0	5.4	1.5	6.6
SMILES	ssDAF12 agonist	DAX1 inh-1	hcDAF12 agonist	DAX1 inh-2	hgDAF12 agonist
CCCN=C(C)C1=C(O)c2ccccc2C1=O	-1.7	5.3*	0.5	1.4	9.6
Cc1ccccc1NS(=O)(=O)c1ccc(C2CNC(=O)C2)cc1 (stereo not drawn)	-1.3	1.1	0.2	-0.9	2.6
CCN(CC(=O)Nc1ccc2c(c1)OCCO2)C(=O)COc1cc(C)ccc1Cl	-0.9	-0.5	-0.9	-1.3	-1.0
CC(NC(=O)CCc1nnc(Cc2cccc(C(F)(F)F)c2)o1)C1CC1 (stereo not drawn)	-1.6	1.2	-0.6	0.6	10.5*
COc1ccc(CN(CCN2CCOCC2)C(=O)c2cccc(F)c2)cc1OC	-1.0	.	-3.0	-0.1	0.2
Cc1c(NC(=O)COC(=O)c2cccn2C)c(=O)n(-c2ccccc2)n1C	-0.7	4.4*	0.6	0.6	0.2
